Experimental data taken from PubChem BioAssay AID485344 (National Center for Advancing Translational Sciences (NCATS), 2010).
About 6,900 (2%) of roughly 340,000 compounds were called active. The sample as a whole holds a higher share of actives than the screen did. Unmarked numbers belong to inactive results. No stated cut-off is given here; in the data, active means inhibition above about 30%; inactive means below that, where a call was filed.

Molecular target: D(2) dopamine receptor (Homo sapiens) (UniProt P14416)
Experiment: HTS Assay for Allosteric Antagonists of the Human D2 Dopamine Receptor: Primary Screen for Antagonists; further: 0% is about no effect
Conditions: HEK293 TREx D2 cells, calcium flux, dopamine EC80; at 10 µM; hits give high values
In short: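 Tetracycline-induced HEK293 TREx cells expressing D2 receptor forced-coupled to calcium signalling, loaded with no-wash calcium dye. Compounds added and calcium flux read 180 s, then dopamine added at EC80 and read a further 180 s.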

D(2) dopamine receptor (Homo sapiens), sequence (P14416 whole entry, looked up): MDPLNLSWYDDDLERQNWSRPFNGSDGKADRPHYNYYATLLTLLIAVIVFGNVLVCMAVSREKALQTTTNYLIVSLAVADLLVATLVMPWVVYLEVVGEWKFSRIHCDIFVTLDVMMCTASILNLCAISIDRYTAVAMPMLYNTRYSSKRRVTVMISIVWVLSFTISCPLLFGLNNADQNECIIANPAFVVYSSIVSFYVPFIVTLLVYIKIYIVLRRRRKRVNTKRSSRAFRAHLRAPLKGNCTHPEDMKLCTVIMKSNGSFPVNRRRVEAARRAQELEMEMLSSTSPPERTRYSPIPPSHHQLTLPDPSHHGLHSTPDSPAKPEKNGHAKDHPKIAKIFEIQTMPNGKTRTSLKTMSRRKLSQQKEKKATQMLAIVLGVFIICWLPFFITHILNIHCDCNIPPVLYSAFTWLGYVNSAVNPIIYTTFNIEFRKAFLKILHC

SMILES	inhibition
Cc1ccc(S(=O)(=O)N(C)C)cc1NC(=O)c1ccc(-n2cncn2)c([N+](=O)[O-])c1	2.81%
N#Cc1ccc(C(c2nnnn2CCc2ccccc2)N2CCCCCC2)cc1 (stereo not given)	-12.6%
COc1ccccc1-c1sc2ccccc2c1-c1ccc(Br)nc1	7.5%
COc1cc(OC)cc(C(=O)NNC(=O)CCOc2ccccc2OC)c1	23.6%
Cc1ccc(S(=O)(=O)N2CCCCC2)cc1NC(=O)[C@@H]1CCCN1C(=O)c1cccs1	-14.3%
O=C(O)c1ccccc1C(=O)Nc1ccccc1[N+](=O)[O-]	7.04%
O=C(CCCNS(=O)(=O)c1cccc2nsnc12)NCCN1CCN(c2ccccc2F)CC1	78.8% (active)
CCOC(=O)c1cc(C)nc(S(C)(=O)=O)c1C#N	5.94%
CC(C)c1ccc(S(=O)(=O)N2CCN(C(C)C(=O)NC3CCCC3)CC2)cc1 (stereo not given)	-16.2%
COc1ccc(CC2(CO)CCN(Cc3cnn(C)c3)CC2)cc1	-4.17%
Cc1ccc(C(C)C)cc1OCCN1CCCC1	-14.6%
CCO[C@H]1OC(C(=O)N2CCCCCCC2)=C[C@@H](c2ccc(C(F)(F)F)cc2)[C@@H]1CCCO	30.3% (active)
COc1ccccc1C(=O)COC(=O)CSCC(=O)Nc1cc(C)on1	14.3%
COc1ccc(N(CCC(=O)NCCc2ccccc2)S(=O)(=O)c2ccc(C)cc2C)cc1	-18.2%
CN1CCN(/N=C/c2ccc(-c3ccc([N+](=O)[O-])cc3)o2)CC1	11.1%
COc1ccccc1CNC(=O)c1ccc(CS(=O)(=O)c2ccccc2)o1	22.7%
O=C(C1Cc2ccccc2CN1C(=O)c1ccco1)N1CCN(c2ccccc2)CC1 (stereo not given)	-4.55%
OC(COc1ccc(Br)cc1)CN1CCCC1 (stereo not given)	15.6%
CC(C)OP(=O)(OC(C)C)C(Nc1ccccc1)c1cccc([N+](=O)[O-])c1 (stereo not given)	4.68%
O=C(O)COc1nsnc1N1CCOCC1	-6.01%

SMILES	inhibition
COc1ccc(OC)c(CNC(=O)Cn2nc(C)c3c(C)n(-c4ccc(C)cc4)nc3c2=O)c1	30% (active)
Cc1ccc(NC(=O)COC(=O)CN2CCCCCC2=O)c(C)c1	-4.24%
CC1CCN(c2nc3c(c(=O)[nH]c(=O)n3C)n2CCCc2ccccc2)CC1	-0.868%
Nc1nnc(SCCN2C(=O)c3ccccc3S2(=O)=O)s1	49.1% (active)
COc1ccc(OC)c(/C=C/C(=O)c2ccc3c(c2)OCO3)c1	6.23%
O=C(NCCc1ccco1)C(=O)NCCC1CCCCN1S(=O)(=O)c1ccccc1 (stereo not given)	-16%
COCCn1cnnc1SCC(=O)Nc1cccc(S(=O)(=O)N2CCCCC2)c1	3.75%
Brc1ccc(CN2CC[C@H]3C=CCc4cccc(c43)C2)cc1	-16.8%
Cc1ccc(C)c(N2CCN(C(=O)CCCCn3c(=O)[nH]c4ccccc4c3=O)CC2)c1	-2.01%
N/C(=N\OC(=O)c1ccc2c(c1)OCO2)c1ccc(Br)cc1	46.1% (active)
CCC(c1nnc(SCC(=O)NNC(=O)c2ccccc2)n1Cc1ccccc1)N(C)C (stereo not given)	-24.9%
Cc1ccc(N2C(=O)C3C4C=CC(CC4)C3C2=O)cc1Br (stereo not given)	54.9% (active)
O=C(NC1CCCCC1)N1CCc2[nH]c3ccccc3c2C1	-14.3%
CC(C)Cn1c(N2CCN(C(=O)/C=C/c3ccccc3)CC2)nc2ccccc21	-10.5%
O=C(CCN1CCN(C/C=C/c2ccccc2)CC1)Nc1cccc(F)c1	-21%
CC1CCc2sc(C(=O)NCC(c3ccco3)N3CCCCC3)cc2C1 (stereo not given)	-22%
Cc1ccc(S(=O)(=O)N(CC(O)CN2C(=O)NC(C)(C)C2=O)c2cccc([N+](=O)[O-])c2)cc1 (stereo not given)	30.4% (active)
CN(CC(=O)Nc1ccc(OC(F)(F)F)cc1)C(=O)C1CCC1	-3.8%
Cc1noc(C)c1COc1ccc(C(=O)NCCOc2ccccc2)cc1	-11%
CCOc1ncccc1C(=O)OCC(=O)c1c[nH]c2ccccc12	12.3%

SMILES	inhibition
CCCCC/C=C/C1=CC(=O)C[C@H](c2ccc(Cl)cc2)C1	3.21%
Cc1ccc(S(=O)(=O)CCC(=O)OCC(=O)NCCc2ccc(S(N)(=O)=O)cc2)cc1	-1.28%
O=C(COc1ccc(Br)cc1F)NC1CCN(Cc2ccccc2)CC1	52.9% (active)
CCn1c(SCC(=O)NNC(=O)c2ccc(OC)cc2)nnc1C(C)C	-19.3%
O=C(NC1CCN(Cc2ccccc2)CC1)c1ccc(Oc2cc(Cl)cc(Cl)c2)o1	26.7%
Nc1nc(SC23CC4CC(CC(C4)C2)C3)ns1	-8.79%
COc1ccc([C@H]2CC(=O)C=C(c3ccc(OC(F)(F)F)cc3)C2)cc1OC	10.4%
CN(CC(=O)Nc1ccc(S(=O)(=O)N2CCCC2)cc1)Cc1ccc(Cl)c(Cl)c1	-19.3%
COc1ccc(Cn2c(=S)[nH]c3cc(C(=O)NCCCN4CCOCC4)ccc3c2=O)cc1	35.6% (active)
O=C(COC(=O)c1c(Cl)cccc1Cl)Nc1cccc(S(=O)(=O)NC2=NCCCCC2)c1	-9.77%
CSc1ccc(CCNC(=O)CS(=O)(=O)Cc2nc(-c3ccccc3F)oc2C)cc1	-16.4%
COc1cc(C(CCN2CCN(c3ccccc3)CC2)c2c(OC)cc(OC)c3ccc(=O)oc23)cc(OC)c1OC (stereo not given)	23%
Cc1ccc2nc(Nc3ccccc3)cc(C)c2c1	-16.8%
CC(=O)c1ccc(OCCCC(=O)Nc2ccc(C)c(S(=O)(=O)N3CCOCC3)c2)cc1	6.79%
CCN(CC(=O)Nc1cc(Cl)ccc1C)C(=O)CSCc1ccccc1	6.06%
COc1ccc(C2C(C#N)=C(N)Oc3n[nH]c(C)c32)cc1CN1CCN(c2ccc(F)cc2)CC1 (stereo not given)	53.9% (active)
COc1ccccc1NS(=O)(=O)c1ccc(C(=O)N2CCN(c3ccccc3O)CC2)cc1	-20.7%
Cn1c(=O)[nH]c(=O)c2c1nc(CN(Cc1ccccc1)Cc1ccccc1)n2CCN1CCOCC1	10.3%
Cc1cccc(NC(=O)C2CCCN(C(=O)Nc3ccc(F)cc3)C2)c1C (stereo not given)	36% (active)
CC(=O)c1cccc(NC(=O)c2cc(C)nn2-c2ccccc2)c1	-7.81%
